# Source: ChEMBL document CHEMBL3988442, “University of Dundee, Small-Polar-MMV Screening Library” (2021)
# Target: T1, Methionyl-tRNA synthetase, putative (Leishmania donovani (strain BPK282A1)) (UniProt E9BF75)
# T1 sequence (whole entry): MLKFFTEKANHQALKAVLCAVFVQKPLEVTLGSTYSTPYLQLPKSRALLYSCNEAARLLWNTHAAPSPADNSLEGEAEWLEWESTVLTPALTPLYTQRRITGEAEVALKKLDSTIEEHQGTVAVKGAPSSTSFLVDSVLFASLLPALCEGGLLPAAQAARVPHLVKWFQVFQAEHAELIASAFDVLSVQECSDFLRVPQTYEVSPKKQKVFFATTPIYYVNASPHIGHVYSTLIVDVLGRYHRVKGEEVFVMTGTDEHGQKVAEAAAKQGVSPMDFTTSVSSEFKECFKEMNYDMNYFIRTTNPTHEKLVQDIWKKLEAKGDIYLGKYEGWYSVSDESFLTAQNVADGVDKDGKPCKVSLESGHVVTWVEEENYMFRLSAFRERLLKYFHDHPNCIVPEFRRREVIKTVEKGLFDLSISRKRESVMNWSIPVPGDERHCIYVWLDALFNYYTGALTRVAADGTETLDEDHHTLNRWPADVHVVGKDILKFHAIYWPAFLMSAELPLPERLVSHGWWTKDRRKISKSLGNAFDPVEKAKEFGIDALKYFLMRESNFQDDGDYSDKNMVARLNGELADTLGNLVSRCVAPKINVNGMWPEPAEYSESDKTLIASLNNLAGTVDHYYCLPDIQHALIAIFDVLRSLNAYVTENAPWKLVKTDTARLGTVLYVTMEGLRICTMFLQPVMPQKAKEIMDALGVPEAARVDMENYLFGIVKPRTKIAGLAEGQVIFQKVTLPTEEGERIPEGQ
# Experiment: Leishmania donovani Methionine tRNA synthetase (LdMetRS):v7. Dose response assay
# Format: functional
# Design: conc 80 nM, time 150 minutes
smiles,measurement,setting,value
Clc1cc(Cl)cc(NCc2ccccn2)c1,PXC50,"BOTTOM 0.466583915, HILLSLOPE 0.636268233, MAX_EFFECT 51.05162524, TOP 100.0",2.71
Cn1ncc2c(NCCO)nc(Nc3cccc(Cl)c3)nc21,PXC50,"BOTTOM 2.482705833, HILLSLOPE 1.074607965, MAX_EFFECT 81.43133462, TOP 87.71460066",5.07
Cn1ncc2c(NC3CCCC(O)C3)nc(Nc3ccc(F)c(F)c3)nc21 (stereo unspecified),PXC50,"BOTTOM 4.828241924, HILLSLOPE 1.003842691, MAX_EFFECT 77.73584906, TOP 90.35664451",4.76
C[C@H](CO)Nc1ccnc(Nc2ccc(F)c(F)c2)n1,PXC50,"BOTTOM -1.459719323, HILLSLOPE 0.865053746, MAX_EFFECT 69.36416185, TOP 100.0",4.44
Clc1cc(Cl)cc(NCc2ncc[nH]2)c1,PXC50,"BOTTOM -1.539697056, HILLSLOPE 1.029999783, MAX_EFFECT 60.61185468, TOP 100.0",2.93
CN(CCO)c1ccnc(Nc2cccc(C(F)(F)F)c2)n1,PXC50,"BOTTOM -8.924411722, HILLSLOPE 0.906080231, MAX_EFFECT 87.09055877, TOP 92.74987259",5.38
c1ccc(-c2nc(-n3cnnc3)c3ccccc3n2)cc1,PXC50,MAX_EFFECT 0.740740741,< 4
NS(=O)(=O)c1cccnc1Nc1cccc(F)c1,PXC50,MAX_EFFECT 1.518026565,< 4
COc1cccc(NC(=O)Nc2ccccc2OC)c1,PXC50,MAX_EFFECT 2.056074766,< 4
Cn1ncc2c(NC3COC3)nc(Nc3ccc(F)c(F)c3)nc21,PXC50,MAX_EFFECT 2.264150943,< 4
C[C@@H](CO)Nc1nccc(Nc2ccc(F)c(F)c2)n1,PXC50,MAX_EFFECT 2.697495183,< 4
NS(=O)(=O)c1cccnc1Nc1cccc(O)c1,PXC50,MAX_EFFECT 3.333333333,< 4
Cc1cccc(Nc2ncccc2S(N)(=O)=O)c1,PXC50,MAX_EFFECT 4.448742747,< 4
C[C@H](CO)Nc1nccc(Cl)n1,PXC50,MAX_EFFECT 4.672897196,< 4
COc1ccccc1NC(=O)Nc1cnccc1OC,PXC50,MAX_EFFECT 4.905660377,< 4
CC(C)Nc1nc(NCCO)c2cnn(C)c2n1,PXC50,MAX_EFFECT 5.313092979,< 4
COc1ccccc1NC(=O)Nc1cc(C(=O)O)ccc1OC,PXC50,MAX_EFFECT 5.794392523,< 4
COC(=O)c1ccc(OC)c(NC(=O)Nc2ccccc2OC)c1,PXC50,MAX_EFFECT 5.794392523,< 4
Cn1c(NC(=O)Nc2ccccc2Cl)nc2ccccc21,PXC50,MAX_EFFECT 5.925925926,< 4
COc1ccncc1NC(=O)N1CCOc2ccccc21,PXC50,MAX_EFFECT 6.037735849,< 4
N#Cc1c(N)nc(-c2ccccc2)nc1C(F)(F)F,PXC50,MAX_EFFECT 6.666666667,< 4
C[C@@H](CO)Nc1nccc(Cl)n1,PXC50,MAX_EFFECT 6.91588785,< 4
NS(=O)(=O)c1cccnc1NC1CCCCC1,PXC50,MAX_EFFECT 6.986027944,< 4
NS(=O)(=O)c1cccnc1Nc1cc(O)ccn1,PXC50,MAX_EFFECT 7.407407407,< 4
Cc1cc(CNc2cc(Cl)cc(Cl)c2)no1,PXC50,MAX_EFFECT 7.456978967,< 2.7
NS(=O)(=O)c1cccnc1Nc1cncnc1,PXC50,MAX_EFFECT 8.518518519,< 4
CN1CCC(CNCc2cc(Cl)cc(Cl)c2)CC1,PXC50,MAX_EFFECT 8.986615679,< 2.7
CN(CCO)c1nc(NCCO)c2cnn(C)c2n1,PXC50,MAX_EFFECT 9.248554913,< 4
Cn1ncc2c(NCCO)nc(N3CCCCC3)nc21,PXC50,MAX_EFFECT 10.78998073,< 4
FC(F)(F)CCNCc1cc(Cl)cc(Cl)c1,PXC50,MAX_EFFECT 11.28107075,< 2.7
Clc1cc(Cl)cc(CNCC2CCOCC2)c1,PXC50,MAX_EFFECT 17.78202677,< 2.7
Nc1nc(-c2ccccc2)cn1NC(=O)Nc1ccccc1F,PXC50,MAX_EFFECT 18.14814815,< 4
Cn1ncc2c(NCCO)nc(NCCS(=O)(=O)N3CCOCC3)nc21,PXC50,MAX_EFFECT 23.12138728,< 4
Cn1ncc2c(N3CCCCC3)nc(Nc3ccccc3)nc21,PXC50,MAX_EFFECT 27.40740741,< 4
OCCCNc1ccnc(Nc2cccc(F)c2)n1,PXC50,MAX_EFFECT 28.51637765,< 4
Clc1cc(Cl)cc(CNCc2ccncc2)c1,PXC50,MAX_EFFECT 36.1376673,< 2.7
Cn1ncc2c(NCCO)nc(NCCn3cccn3)nc21,PXC50,MAX_EFFECT 36.99421965,< 4
COc1cccc(NC(=O)N2CCCc3ccccc32)c1,PXC50,MAX_EFFECT 45.28301887,< 4
NS(=O)(=O)c1cccnc1Nc1ccc(F)c(F)c1,PXC50,MAX_EFFECT -0.759013283,< 4
OCCCNc1ccnc(Cl)n1,PXC50,MAX_EFFECT 7.32177264,< 4
COc1ccccc1NC(=O)Nc1nn(C)c2ccccc12,PXC50,MAX_EFFECT 5.420560748,< 4
COC(=O)c1ccc(OC)c(NC(=O)N2CCCc3ccccc32)c1,PXC50,MAX_EFFECT 6.79245283,< 4
Clc1cc(Cl)cc(NCc2ccncc2)c1,PXC50,"BOTTOM -1.202484297, HILLSLOPE 0.574759938, MAX_EFFECT 66.34799235, TOP 100.0",3.3
COc1ccccc1NC(=O)Nc1cccc(O)c1,PXC50,MAX_EFFECT 2.803738318,< 4
C[C@H](CO)Nc1ccnc(Nc2cccc(C(F)(F)F)c2)n1,PXC50,MAX_EFFECT 43.93063584,< 4
OCCNc1ccnc(Cl)n1,PXC50,MAX_EFFECT 3.551401869,< 4
C[C@@H](CO)Nc1ccnc(Nc2ccc(F)c(F)c2)n1,PXC50,MAX_EFFECT 40.46242775,< 4
CC(NCc1cc(Cl)cc(Cl)c1)C1CCS(=O)(=O)CC1 (stereo unspecified),PXC50,MAX_EFFECT 19.31166348,< 2.7
COc1ccccc1CNC(=O)Nc1ccccc1OC,PXC50,MAX_EFFECT 9.158878505,< 4
Clc1cc(Cl)cc(CNCc2ncc[nH]2)c1,PXC50,MAX_EFFECT 20.45889101,< 2.7
CCn1c(NC(=O)Nc2ccccc2OC)nc2ccccc21,PXC50,MAX_EFFECT 1.111111111,< 4
OCCCNc1nccc(Nc2ccc(F)c(F)c2)n1,PXC50,MAX_EFFECT 15.09433962,< 4
C[C@H](CO)Nc1ccnc(Cl)n1,PXC50,MAX_EFFECT 5.046728972,< 4
Cn1ncc2c(NC3CCOC3)nc(Nc3ccc(F)c(F)c3)nc21 (stereo unspecified),PXC50,"BOTTOM 7.395126545, HILLSLOPE 0.941646955, MAX_EFFECT 86.79245283, TOP 90.65244752",5.1
Cn1ncc2c(NCCO)nc(NCc3ccccc3)nc21,PXC50,MAX_EFFECT 4.528301887,< 4
CN(CCO)c1ccnc(Cl)n1,PXC50,MAX_EFFECT 1.682242991,< 4
Cn1ncc2c(NCCO)nc(Nc3cccc(F)c3)nc21,PXC50,"BOTTOM 8.925751042, HILLSLOPE 1.252459196, MAX_EFFECT 66.66666667, TOP 81.92338456",4.47
C[C@H](CO)Nc1nccc(Nc2ccc(F)c(F)c2)n1,PXC50,MAX_EFFECT 6.165703276,< 4
Clc1cc(Cl)cc(CNCc2ccc3[nH]ncc3c2)c1,PXC50,"BOTTOM 1.106249154, HILLSLOPE 1.041028332, MAX_EFFECT 65.20076482, TOP 65.36183651",3.99
CN(C)c1nc(NCCO)c2cnn(C)c2n1,PXC50,MAX_EFFECT 10.24667932,< 4
COc1ccccc1NC(=O)Nc1ccn(C)n1,PXC50,MAX_EFFECT 6.168224299,< 4
